# System: tubulin (bovine brain)
# Test: tubulin polymerization end-point dOD, fold change relative to DMSO vehicle; higher = more polymerization (stabilization)
# Details: 50 µM; 60 min; 37 °C
# Experimental: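 In-vitro tubulin polymerization assay (Cytoskeleton HTS kit) with 4 mg/ml bovine brain tubulin in G-PEM buffer and compound at 50 uM (0.5% DMSO). Turbidity was read at 340 nm every minute for 1 h at 37 C. The end-point change in OD (dOD) was converted to % fold change relative to the DMSO vehicle (0%), and runs were scaled using DMSO and Taxol controls. The paper calls >20% an effect, 20-40% weak and >40% strong; positive values mean stabilization, negative values destabilization. Scale: negative = destabilization.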
row,Structure (SMILES),tubulin polymerization end-point dOD [%]
1,CCc1ccccc1NC(=O)CSc1nc2cc3c(cc2cc1CC)OCO3,-65
2,Cn1c(C(=O)Nc2ccc(-c3nccs3)cc2)cc(Br)c1Br,15.5
3,COc1cccc(N2CCN(C(=O)c3cn(-c4ccccc4)nc3-c3cccnc3)CC2)c1,-111
4,COc1ccccc1NC(=O)CSc1nnc(-c2cccnc2)n1-c1ccccc1C,-57.2
5,Nc1nc(SCC(=O)NC2CCCCC2)nc2sc3c(c12)CCCC3,-12
6,O=C(Nc1ncc(Cc2ccccc2Cl)s1)c1ccncc1,-29.4
7,Cc1cnc(C(=O)Nc2ncc(Cc3cccc(C)c3Cl)s2)cn1,-85.7
8,N#Cc1ccc(Cc2cnc(NC(=O)c3ccc4ncsc4c3)s2)cc1,-40.1
9,O=C(Nc1ccc2c(c1)OCCO2)C(=O)Nc1ccccc1Cl,13.5
10,Cc1ccc2nc(-c3ccc(I)cc3)cn2c1,101
11,COc1ccc2cc(CN(Cc3ccco3)C(=O)Nc3ccccc3OC)c(=O)[nH]c2c1,43.9
12,CCC(C)Cc1c(C)sc2nc(SCc3nnc(C)o3)[nH]c(=O)c12 (stereo not given),-13.9
13,O=C1N/C(=N/N=C/c2ccccc2O)SC1Cc1cc(C(F)(F)F)ccc1Cl (stereo not given),-23
14,O=c1[nH]c(CSc2ccccc2)nc2sc3c(c12)CCC3,-9.09
15,CCc1ccc2nc(SCC(=O)Nc3ccccc3OC)c(C#N)cc2c1,-25
16,CC(=O)c1c(C)oc2c1cc(NS(=O)(=O)c1ccc(C)cc1)c1ccccc12,-58.9
17,Cc1cc2nc(/C=C/c3cccs3)sc2cc1C,43.1
18,COc1cc(OC)cc(C(=O)N(Cc2ccccc2OC)Cc2cc3c(C)ccc(C)c3[nH]c2=O)c1,12.8
19,COc1ccc(C)cc1NC(=O)CSc1nc2ccc(C(C)C)cc2cc1C#N,-41.3
20,O=C(Nc1ccc2c(c1)OCCO2)C(=O)Nc1cccc2cccnc12,76

row,Structure (SMILES),tubulin polymerization end-point dOD [%]
1,Cc1ccccc1NC(=O)CSc1nc2cc3c(cc2cc1C)CCC3,69.3
2,COc1cc(C(=O)Nc2ccc3c(c2)Nc2ccccc2CC3)cc(OC)c1OC,-20.1
3,Cc1cc2nc(/C=C/c3ccsc3)sc2cc1C,237
4,O=C(NC1=NCCS1)c1sc2cccc(F)c2c1COc1ccccc1,34.2
5,Cc1cccc(N2CCN(C(=O)c3cc(Cl)ccc3Cl)CC2)c1,-45.7
6,Cc1cccc(/C=N/N=C2\NC(=O)C(Cc3cccc(C)c3)S2)c1 (stereo not given),9.8
7,CCOc1ccc(C(=O)N(Cc2cccs2)Cc2cc3cc(C)ccc3[nH]c2=O)cc1,27.2
8,CCc1nnc(NC(=O)CSc2cc(C)c3cc(C)cc(C)c3n2)s1,19.7
9,CS(=O)(=O)c1ccc(C(=O)Nc2ncc(Cc3cccc(Cl)c3Cl)s2)cc1,-8.57
10,CCc1cc2cc(OC)ccc2nc1SCC(=O)Nc1cc(C)ccc1OC,-2.45
11,C=CCOc1ccccc1NC(=O)c1cc(-c2c(C)nn(C)c2C)n[nH]1,-31.9
12,COc1ccc(/C(C)=N/Nc2cc[nH+]c3cc(Cl)ccc23)cc1OC,3.81
13,O=C(N/N=C/c1ccc2c3c(cccc13)CC2)C1COc2ccccc2O1 (stereo not given),28.5
14,O=C(Nc1ncc(Cc2ccccc2)s1)c1sc2ccccc2c1Cl,-14.2
15,O=c1[nH]c(/C=C\c2ccccc2)nc2ccccc12,40.5
16,Cc1ccc2cc(C)c3nn(CCNC(=O)c4cccnc4)c(=O)n3c2c1,-40.4
17,Cc1cccc2cc3c(N)c(C(=O)Nc4ccccc4N4CCOCC4)sc3nc12,411
18,Cc1csc(NC(=O)CSc2nnc(-c3cccnc3)n2-c2ccccc2C)n1,-45.1
19,COc1ccc2nc(SCC(=O)Nc3ccccc3OC)c(C#N)cc2c1,-9.01
20,COc1ccc2nc(SCC(=O)NCCc3ccc(OC)c(OC)c3)c(C)cc2c1,-15

# — the supplement of paper PMC4380459
